Data on six compounds can be found in PubChem BioAssay.

Where “and” joins values, the source holds several entries; their conditions need not be identical. Identical values can stand only once. Results filed as inconclusive are left out. Calls of active or inactive are those of the source.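 The calls were made as follows, unless noted: active = normalized viability below 100% at a tested concentration; inactive = the rest.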

Experiment [1] in a line: growth inhibition of DIPG glioma cells, dose response, cell-based, SU-DIPG-IV, MIPE4.0, CellTiter-Glo, qHTS (AID 1347063; cut-off not given, nearly all actives have AC50 up to about 30 µM;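 also: compound exposure lasted 48 hours before the viability readout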). As to conditions: SU-DIPG-IV viability, CellTiter-Glo ATP luminescence.
A short description of experiment [2]: growth inhibition of DIPG glioma cells, dose response, cell-based, SU-DIPG-XIII, MIPE5.0, CellTiter-Glo, qHTS (AID 1347064; cut-off not given, nearly all actives have AC50 up to about 23 µM;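 also: cells exposed to compound for 48 hours before the viability read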). As to conditions: SU-DIPG-XIII viability, CellTiter-Glo ATP luminescence.
The nature of experiment [3]: viability loss in pontine glioma line – cell-based, SU-DIPG-XXV, MIPE5.0, CellTiter-Glo, qHTS, dose response (AID 1347065; cut-off not given, nearly all actives have AC50 up to about 26 µM;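 also: cells exposed to compound for 48 hours before ATP readout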). As to conditions: CellTiter-Glo ATP luminescence.
Experiment [4] can be described thus: JHH-DIPG-1 glioma cell viability, MIPE5.0 library, CellTiter-Glo luminescence, qHTS (AID 1347067; cut-off not given, nearly all actives have AC50 up to about 26 µM;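 also: cells exposed to compound for 48 hours before readout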). To be noted: JHH-DIPG-1 glioma viability, CellTiter-Glo ATP luminescence.
The nature of experiment [5]: ovarian cancer cell viability with rucaparib, profiling panel, oncology-focused library, rucaparib conditional (AID 1508598). As to conditions: patient-derived ovarian cancer cells, CellTiter-Glo viability, 144 h, stronger effect = lower value.
A short description of experiment [6]: SU-DIPG-XXV glioma cell viability, MIPE5.0 library, qHTS (AID 1347068; cut-off not given, nearly all actives have IC50 up to about 30 µM;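 as to IC50: cells exposed to compound for 48 hours before viability readout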).
Experiment [7] in a line: sensitizers of A549 cells to miR-34 induction, primary screen, imaging, A549 dox-inducible miR-34, nuclei and caspase counts (AID 1347080;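 active = compounds whose cell count with miR-34 switched on is under 0.7 times the count with it off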). To be noted: A549 miR-34 inducible, Hoechst nuclei count, 48 h.
Experiment [8] in a line: survival rescue of mitochondrial mutant cells in low glucose, primary screen, MELAS cybrids, Rieske KO mouse fibroblasts, CellTiter-Glo (AID 1508586;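 active = mean z-score across replicates of 1.96 or higher in either the MELAS or the Rieske mutant cell line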;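 also: z relative to plate mean and SD of compound and empty wells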).
Experiment [9] in a line: growth inhibition of DIPG glioma cells, dose response, cell-based, JHH-DIPG-1, MIPE4.0, CellTiter-Glo, qHTS (AID 1347062; cut-off not given, nearly all actives have AC50 up to about 27 µM). To be noted: JHH-DIPG-1 viability, CellTiter-Glo ATP luminescence.
[10] abbreviates: stronger effect = lower value, cell number ratio, induced over uninduced.
Setting [11] is: measured here: relative caspase fold change +Dox/-Dox.
The mark [12] stands for this setting: measured here: total cells with miR-34 induction, stronger effect = lower value.
The mark [13] stands for this setting: measured here: total cells without miR-34 induction.
Where [14] appears, read: MELAS cybrid survival, CellTiter-Glo 48 h, stronger effect = higher value.
[15] abbreviates: Rieske KO mouse fibroblast survival, CellTiter-Glo 72 h.

As for `CNc1nc(-c2ccc3c(N)n[nH]c3c2)cc(N2C[C@@H](C(=O)NC3CCCCC3)CC[C@H]2C)n1`, the AC50 in experiment [1] is 20.9 µM (active); in experiment [2] it was 18.6 µM (active); in [3], 6.61 µM (active); in [4] it was 14.8 µM (active). Further, the viability in [5] (at 0.000305 µM, OCI-C5x cells, with rucaparib 10 µM, 100% = cells with rucaparib alone) was 103% (inactive); in [5] (at 0.000305 µM, OCI-C5x cells, without rucaparib), 113% (inactive); in [5] (at 0.000305 µM, OCI-P5x cells, with rucaparib 20 µM, 100% = cells with rucaparib alone) it was 103% (inactive); in [5] (at 0.000305 µM, OCI-P5x cells, without rucaparib), 106% (inactive); in experiment [5] (at 0.00122 µM, OCI-C5x cells, with rucaparib 10 µM, 100% = cells with rucaparib alone), 124% (inactive); in experiment [5] (at 0.00122 µM, OCI-C5x cells, without rucaparib), 115% (inactive). Moreover, the viability in experiment [5] (at 0.00122 µM, OCI-P5x cells, with rucaparib 20 µM, 100% = cells with rucaparib alone) is 97.7% (active); in [5] (at 0.00122 µM, OCI-P5x cells, without rucaparib), 102% (inactive); in experiment [5] (at 0.00488 µM, OCI-C5x cells, with rucaparib 10 µM, 100% = cells with rucaparib alone) it was 116% (inactive); in experiment [5] (at 0.00488 µM, OCI-C5x cells, without rucaparib) it was 111% (inactive); in [5] (at 0.00488 µM, OCI-P5x cells, with rucaparib 20 µM, 100% = cells with rucaparib alone), 100% (inactive); in experiment [5] (at 0.00488 µM, OCI-P5x cells, without rucaparib), 104% (inactive). Further, the viability is 119% (inactive) in experiment [5] (at 0.0195 µM, OCI-C5x cells, with rucaparib 10 µM, 100% = cells with rucaparib alone); 115% (inactive) in [5] (at 0.0195 µM, OCI-C5x cells, without rucaparib); 92.7% (active) in [5] (at 0.0195 µM, OCI-P5x cells, with rucaparib 20 µM, 100% = cells with rucaparib alone); 96.7% (active) in experiment [5] (at 0.0195 µM, OCI-P5x cells, without rucaparib); 117% (inactive) in experiment [5] (at 0.0781 µM, OCI-C5x cells, with rucaparib 10 µM, 100% = cells with rucaparib alone); 120% (inactive) in [5] (at 0.0781 µM, OCI-C5x cells, without rucaparib). For the same compound, the viability is 102% (inactive) in [5] (at 0.0781 µM, OCI-P5x cells, with rucaparib 20 µM, 100% = cells with rucaparib alone); 98.2% (active) in experiment [5] (at 0.0781 µM, OCI-P5x cells, without rucaparib); 107% (inactive) in [5] (at 0.313 µM, OCI-C5x cells, with rucaparib 10 µM, 100% = cells with rucaparib alone); 113% (inactive) in experiment [5] (at 0.313 µM, OCI-C5x cells, without rucaparib); 91% (active) in experiment [5] (at 0.313 µM, OCI-P5x cells, with rucaparib 20 µM, 100% = cells with rucaparib alone); 91.1% (active) in experiment [5] (at 0.313 µM, OCI-P5x cells, without rucaparib). For the same compound, the viability was 112% (inactive) in experiment [5] (at 1.25 µM, OCI-C5x cells, with rucaparib 10 µM, 100% = cells with rucaparib alone); 122% (inactive) in experiment [5] (at 1.25 µM, OCI-C5x cells, without rucaparib); 90% (active) in experiment [5] (at 1.25 µM, OCI-P5x cells, with rucaparib 20 µM, 100% = cells with rucaparib alone); 93.4% (active) in experiment [5] (at 1.25 µM, OCI-P5x cells, without rucaparib); 67.5% (active) in experiment [5] (at 5 µM, OCI-C5x cells, with rucaparib 10 µM, 100% = cells with rucaparib alone); 155% (inactive) in [5] (at 5 µM, OCI-C5x cells, without rucaparib). For the same compound, the viability was 22.3% (active) in experiment [5] (at 5 µM, OCI-P5x cells, with rucaparib 20 µM, 100% = cells with rucaparib alone) and 84.2% (active) in [5] (at 5 µM, OCI-P5x cells, without rucaparib).
Regarding `CNC(=O)c1c(C)oc2cc(Oc3ncnc4cc(OC)c(OC)cc34)ccc12`, the AC50 in experiment [2] was 9.34 µM (active); in experiment [3], 6.61 µM (active).
For `O=c1cc(CN2CCOCC2)occ1OCCCCCSc1ccnc2cc(C(F)(F)F)ccc12`, in [1], the outcome was inactive. Further, the AC50 was 18.6 µM (active) in [2], 23.5 µM (active) in experiment [3] and 18.6 µM (active) in experiment [4]. Further, in experiment [6], the IC50 was 20.9 µM (active). In addition, the fold change in experiment [7] (setting [10]) was 0.876 (inactive); in experiment [7] (setting [11]), 0.509. Also, the figures for the cell count in experiment [7] (setting [12]) and in experiment [7] (setting [13]) were 6290 and 7180, respectively. The z-score in experiment [8] (setting [14]) is -0.449 (inactive); in experiment [8] (setting [15]), 0.747.
For `COc1ccc(CCC(=O)Nc2nc3ccc(Cl)cc3s2)cc1OC`, the compound was classed as inactive in [9], in experiment [4] and in [6]. In addition, the fold change in [7] (setting [10]) was 0.879 (inactive); in [7] (setting [11]), 0.345. The cell count in [7] (setting [12]) came to 7570; in [7] (setting [13]), 8610. Further, the z-score in experiment [8] (setting [14]) is 1.34 (inactive); in experiment [8] (setting [15]) it was -0.214.
For the compound `CO[C@H]1C[C@@H]2CC[C@@H](C)[C@@](O)(O2)C(=O)C(=O)N2CCCC[C@H]2C(=O)O[C@H]([C@H](C)C[C@@H]2CC[C@@H](OCCO)[C@H](OC)C2)CC(=O)[C@H](C)/C=C(/C)[C@@H](O)[C@@H](OC)C(=O)[C@H](C)C[C@H](C)/C=C\C=CC=C1C`, the AC50 is 8.33 µM (active) in experiment [1], 23.5 µM (active) in experiment [3] and 29.5 µM (active) in [4]. In addition, the IC50 in experiment [6] is 23.5 µM (active).
As to `O=C1NC(=O)/C(=C/c2ccc(-c3ccc(F)cc3O)o2)S1`, the result in [9] and in [4] was inactive. Further, the fold change in [7] (setting [10]) is 1.04 (inactive) and 0.983 (inactive); in experiment [7] (setting [11]), 2.12 and 0.302. Further, the cell count was 6690 and 5950 in experiment [7] (setting [12]); 6460 and 6050 in experiment [7] (setting [13]).
